Hits are enriched below; roughly 5.5% of the tested compounds scored in any of these assays.
Mito fusion yeast = mitochondrial division inhibition or fusion activation | 0.23% of 320,000 active | S. cerevisiae fusion-defective mutant growth rescue, CellTiterGlo 48 h | Potency, µM (top dose mostly 46.1 µM), without a hit: at the top dose growth rescue (activation), usual class: activators; note: % of control where 0% means no effect; nearly all actives have a fitted effect of over 45% in size
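Temperature-sensitive fusion-defective S. cerevisiae (e.g. fzo1-1, mgm1-5) were grown with compound in YPEG medium (3% ethanol, 3% glycerol) for 48 hours at 37C. Growth rescue was measured as viability by CellTiterGlo luminescence after 10 minutes at ambient.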
Gal4-VP16 FLuc = Gal4-VP16 reporter inhibition counter-screen; Drosophila S2 Gal4-VP16 UAS-luciferase, luminescence, 20 h; Potency, µM (titrated, usually from 53.6 µM), without a hit: at the top dose activity, negative = inhibition, hits mostly inhibitors; 3.5% of 310,000 active;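 note: Gal4-VP16 expression switched on by copper sulfate through the metallothionein promoter; % is set by controls: 0 for no effect and ±100 for the full control effect; nearly all actives have a fitted effect of over 50% in size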
Chronic BCR inh = blocks chronic active B-cell receptor signaling; ABC-DLBCL IkBa-CBG/CBR reporter, luminescence ratio, 4 h; Potency, µM (top dose mostly 46.1 µM), for the others: at the highest dose activity change, negative = inhibition, usual class: inhibitors; 0.05% of 340,000 active; active = well fitted inhibition curve with a large enough effect in the signal ratio, with a control signal flat, not every such curve was filed as active; inconclusive = small, poorly fitted or top-dose-only effect, or effect the other way, or a change in a side signal; the % refers to the signal ratio;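 note: plate controls were basal doxycycline-induced cells for no effect and cells given 10 µM MG132 for full effect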
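Compounds up to 46 uM were incubated four hours with TMD8 cells whose green CBG68 luciferase is fused to IkappaBalpha; red CBR luminescence normalised the signal, and concentration-effect curves were fitted to fusion, red and ratio data.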
uPA generation = blocks generation of uPA at the cell surface | cell surface uPA generation assay, qHTS | Potency, µM (titrated, usually from 38.3 µM), inactives show at the highest dose activity change, negative = inhibition, usual class: inhibitors | 0.31% of 330,000 active; active = well fitted inhibition curve with a large enough effect; inconclusive = small, poorly fitted or top-dose-only effect; inactive = no such curve, though single readings can be large or run the other way; tested in mouse RAW 264.7 cells; note: % is set by controls: 0 for no effect and ±100 for the full control effect; nearly all actives have a fitted effect of over 55% in size
Integrin act MD = integrin-mediated muscular dystrophy alleviation activation; alpha7betagal myoblasts, beta-gal FDG fluorescence, 48 h; Potency, µM (highest dose often 38.3 µM), inactives show at the top dose activation, actives largely listed as activators; 0.064% of 350,000 active; AID 624291;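 note: 100% = response of the positive control SU9516; nearly all actives have a fitted effect of over 60% in size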
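alpha7betagal+/- myoblasts (passage 13, 250/well) treated 48 h at 37C with compounds at 1:260 dilution of DMSO stock. Lysed, then beta-galactosidase activity read as FDG fluorescence (ex 480/em 540) after 30 min, with pre-read for autofluorescence.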
RORgamma inh = inhibitors of mouse ROR gamma transcriptional activity; Potency, µM (top dose mostly 53.6 µM), for inactives: top-dose activity change, negative = inhibition, usual class: inhibitors; 5.4% of 310,000 active; Drosophila S2 Gal4-RORgamma UAS-luciferase reporter, 20 h; P51450; note: % is set by controls: 0 for no effect and ±100 for the full control effect; nearly all actives have a fitted effect of over 60% in size
Target sequence (P51450 whole entry, looked up, the tested form may be a part): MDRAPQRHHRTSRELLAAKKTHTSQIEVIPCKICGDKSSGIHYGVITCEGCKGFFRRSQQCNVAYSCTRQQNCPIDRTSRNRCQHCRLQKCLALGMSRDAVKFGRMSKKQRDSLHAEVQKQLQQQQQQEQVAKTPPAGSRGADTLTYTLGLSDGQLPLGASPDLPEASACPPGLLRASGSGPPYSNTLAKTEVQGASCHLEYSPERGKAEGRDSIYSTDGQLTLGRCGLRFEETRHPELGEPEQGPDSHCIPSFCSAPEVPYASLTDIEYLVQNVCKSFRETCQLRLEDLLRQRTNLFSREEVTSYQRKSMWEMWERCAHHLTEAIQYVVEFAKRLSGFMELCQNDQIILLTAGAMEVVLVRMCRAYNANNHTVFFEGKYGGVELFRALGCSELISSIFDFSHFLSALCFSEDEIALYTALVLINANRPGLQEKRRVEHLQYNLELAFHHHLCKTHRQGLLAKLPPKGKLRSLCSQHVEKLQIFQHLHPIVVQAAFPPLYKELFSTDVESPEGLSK
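Using a luciferase readout, inhibitors were identified by reduced reporter activity in Drosophila cells coexpressing a copper-inducible Gal4–ROR gamma fusion and UAS-driven Photinus luciferase, incubated 20 hr after 700 uM copper sulfate.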
* hit, by the source's call; [ ] = remark or other dose. Unless noted, calls come from the whole dose curve; as a rule, active = well fitted curve in the direction sought with a large enough effect; inconclusive = small, poorly fitted or top-dose-only effect, or another doubt; inactive = no such curve, though single readings can be large; an effect the other way counts as inactive or inconclusive. Potency is the fitted concentration of half-maximal effect.

Screening CCC1=NN(C(=O)Cc2ccc([N+](=O)[O-])cc2)C(O)(c2ccncc2)C1 (stereo not given) returned Mito fusion yeast 0.4%, Gal4-VP16 FLuc 3.2%, Chronic BCR inh -0.2%, uPA generation 1.8%, Integrin act MD 2.6% and RORgamma inh 17.8µM*.
For CCN(CC)C(=O)COc1ccc(/C=C(\C#N)S(=O)(=O)c2ccccc2)cc1OC the results were Mito fusion yeast -0.3%, Gal4-VP16 FLuc 4.1%, Chronic BCR inh inconclusive, uPA generation inconclusive, Integrin act MD -13.9% and RORgamma inh 0.2%.
`N#Cc1ccc(Sc2nc3ccccc3[nH]2)cc1C#N` gave Mito fusion yeast -1.1%, Gal4-VP16 FLuc inconclusive, Chronic BCR inh inconclusive, uPA generation -4.9%, Integrin act MD 10µM* and RORgamma inh -11.6%.
`COc1ccccc1NS(=O)(=O)c1ccc(NC(=O)N2CCCCC2)cc1` gave Mito fusion yeast 2.4%, Gal4-VP16 FLuc -3.2%, Chronic BCR inh -8.1%, uPA generation inconclusive, Integrin act MD -5.9% and RORgamma inh 8.4%.
Screening CCOc1cc(C(=O)OC(C)C(=O)Nc2ccccc2OC)ccc1OCC(=O)N1CCOCC1 (stereo not given) returned uPA generation -8.6% and Integrin act MD -48.5%.
For CC(=O)N1c2ccc(S(=O)(=O)N3CCCC3C(=O)NCc3ccccc3Cl)cc2CC1C (stereo not given) the results were Mito fusion yeast -3.0%, Gal4-VP16 FLuc -5.4%, Chronic BCR inh -1.4%, uPA generation -10.9%, Integrin act MD -7.2% and RORgamma inh 6.31µM*.
Screening Cc1cc(C)c2nc(N(Cc3cccnc3)C(=O)c3cccs3)sc2c1 returned Chronic BCR inh -1.8%.
`Cc1occc1C(=O)N1N=C(C2CC2)CC1(O)C(F)(F)F` (stereo not given) gave Mito fusion yeast 1.0%, Gal4-VP16 FLuc inconclusive, Chronic BCR inh -12.0%, uPA generation -6.2%, Integrin act MD 9.5% and RORgamma inh 7.94µM*.
For CCc1ccccc1Nc1nc2ccccc2n1C the results were Mito fusion yeast -7.2%, Gal4-VP16 FLuc inconclusive, Chronic BCR inh 6.4%, uPA generation 3.0%, Integrin act MD inconclusive and RORgamma inh 10µM*.
For O=C(Cn1nc(C(F)F)cc1C(F)F)NNC(=S)Nc1ccc(F)cc1 the results were Mito fusion yeast -1.3%, Gal4-VP16 FLuc -8.4%, Chronic BCR inh 4.0%, Integrin act MD 12.6% and RORgamma inh -39.9%.
Screening Cc1ccc(N(C(=O)c2csnn2)C(C(=O)NC2CCCCC2)c2ccncc2)cc1 (stereo not given) returned Mito fusion yeast 2.3%, Gal4-VP16 FLuc -4.2%, Chronic BCR inh inconclusive, uPA generation 1.3%, Integrin act MD 0.7% and RORgamma inh 0.2%.
Screening COc1ccc(-n2c(=S)[nH]c3cc(C(=O)NCc4ccccc4OC)ccc3c2=O)c(OC)c1 returned Mito fusion yeast -3.1%, Gal4-VP16 FLuc 14.1µM*, Chronic BCR inh 14.8%, uPA generation 3.5%, Integrin act MD 1.4% and RORgamma inh 14.1µM*.
`CCCN(CC(=O)Nc1ccccc1C)C(=O)c1cccc(S(=O)(=O)N2CCN(c3ccccc3)CC2)c1` gave Mito fusion yeast 1.6%, Chronic BCR inh 17.9%, uPA generation -14.9% and Integrin act MD 5.1%.
Screening O=C(NC(=S)Nc1ccccc1Br)c1cccnc1 returned Mito fusion yeast -12.9%, Gal4-VP16 FLuc 17.8µM*, Chronic BCR inh inconclusive, uPA generation 9.8%, Integrin act MD -53.7% and RORgamma inh 10µM*.
Screening O=C(NC1=NCCS1)c1ccccc1 returned Mito fusion yeast 3.4%, Gal4-VP16 FLuc 6.2%, Chronic BCR inh 3.5%, uPA generation -3.3%, Integrin act MD 8.3% and RORgamma inh -12.0%.
CC1(C)CC2CC(C)(CN2S(=O)(=O)c2cccc(C(N)=O)c2)C1 (stereo not given) was read as Mito fusion yeast 4.5%, Chronic BCR inh 2.0%, uPA generation 15.0% and Integrin act MD -5.8%.
Screening COCCSc1ccccc1C(=O)Nc1cc(C)cc(C)c1 returned Mito fusion yeast -0.7%, Gal4-VP16 FLuc -5.9%[10 µM], Chronic BCR inh inconclusive, uPA generation -19.8%, Integrin act MD 4.47µM* and RORgamma inh -19.1%.
Screening COc1cccc(C2=CC(c3cccc(OC)c3OC(F)F)n3nnnc3N2)c1 (stereo not given) returned Mito fusion yeast 1.4%, Gal4-VP16 FLuc 0.7%, Chronic BCR inh inconclusive, uPA generation 1.5%, Integrin act MD -54.8% and RORgamma inh 23.6%.
Cc1cccc(OCC(=O)Nc2ccccc2N2CCCCC2)c1C was read as Mito fusion yeast 27.5%, Chronic BCR inh inconclusive, uPA generation -20.3% and Integrin act MD 3.3%.
COC(=O)c1ccc(-c2noc(CN(C)CCC3CCCCO3)n2)cc1 (stereo not given) was read as Mito fusion yeast 28.3%, Gal4-VP16 FLuc 5.62µM*, Chronic BCR inh inconclusive, uPA generation -0.6%, Integrin act MD 5.4% and RORgamma inh 5.62µM*.
For O=C(CS(=O)(=O)c1ccc(Cl)cc1)Nc1nnc(-c2cccs2)o1 the results were Mito fusion yeast -5.0%, Gal4-VP16 FLuc inconclusive, Chronic BCR inh 0.7%, uPA generation 3.0%, Integrin act MD 9.0% and RORgamma inh 14.1µM*.
`COC(=O)CC[C@H](N)C(=O)O` gave Gal4-VP16 FLuc -7.2% and RORgamma inh -3.7%.
`O=C(NCCCN1CCOCC1)c1ccc2c(c1)N(Cc1c(F)cccc1Cl)C(=O)c1ccccc1S2` gave Mito fusion yeast -3.6%, Gal4-VP16 FLuc -12.0%, Chronic BCR inh inconclusive, uPA generation 4.47µM*, Integrin act MD -57.0% and RORgamma inh inconclusive.
Screening Cc1ccc(NC(=O)c2nc[nH]c2C(=O)Nc2ccc(C)cc2)cc1 returned Mito fusion yeast 0.0%, Gal4-VP16 FLuc 2.82µM*, Chronic BCR inh 0.3%, uPA generation -17.1%, Integrin act MD 28.5% and RORgamma inh 1.41µM*.
Cc1sc2ncnc(Sc3ccccc3C(=O)Nc3ccc(Br)cc3)c2c1C was read as Mito fusion yeast inconclusive, Gal4-VP16 FLuc 8.91µM*, Chronic BCR inh inconclusive, uPA generation -8.7%, Integrin act MD -37.8% and RORgamma inh 10µM*.
C=CCOC(=O)N[C@H](/C(C(=O)OC)=C(\C)NCc1ccccc1)c1cccc(C(F)(F)F)c1 was read as Gal4-VP16 FLuc 6.1% and RORgamma inh 3.1%.
For CCC(=O)Nc1cccc(NC(=S)NC(=O)c2ccccc2)c1 the results were Mito fusion yeast 0.1%, Gal4-VP16 FLuc -2.4%, Chronic BCR inh inconclusive, uPA generation 0.3%, Integrin act MD -4.9% and RORgamma inh 4.4%.

Screening data: PubChem BioAssay, National Center for Advancing Translational Sciences (NCATS)
